# Results filed as inconclusive are left out. The source made the active and inactive calls. How the source made its calls, unless noted: active means hit-call score of the fitted dose curve at least 0.9, where 1 is the maximum; inconclusive means response in the unintended direction; inactive means score below 0.9.
# Biological target: Estrogen receptor (Homo sapiens) (UniProt P03372)
# Experiment: OT_ERa_GFPERaERE_0480: Odyssey Thera (OT) 8-hour HeLa Transcription Induction Assay for Estrogen Receptor (AID 2283381; active means hit-call score of the fitted dose curve at least 0.9, where 1 is the maximum; inactive means score below 0.9)
# Procedure, shortened: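 Cells (HeLa) receive compound; after 8 h, reporter fluorescence is imaged and quantified by high-content analysis. Gain-of-signal relative to DMSO gives the endpoint.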
# Sequence of Estrogen receptor (Homo sapiens) (P03372 whole entry, looked up): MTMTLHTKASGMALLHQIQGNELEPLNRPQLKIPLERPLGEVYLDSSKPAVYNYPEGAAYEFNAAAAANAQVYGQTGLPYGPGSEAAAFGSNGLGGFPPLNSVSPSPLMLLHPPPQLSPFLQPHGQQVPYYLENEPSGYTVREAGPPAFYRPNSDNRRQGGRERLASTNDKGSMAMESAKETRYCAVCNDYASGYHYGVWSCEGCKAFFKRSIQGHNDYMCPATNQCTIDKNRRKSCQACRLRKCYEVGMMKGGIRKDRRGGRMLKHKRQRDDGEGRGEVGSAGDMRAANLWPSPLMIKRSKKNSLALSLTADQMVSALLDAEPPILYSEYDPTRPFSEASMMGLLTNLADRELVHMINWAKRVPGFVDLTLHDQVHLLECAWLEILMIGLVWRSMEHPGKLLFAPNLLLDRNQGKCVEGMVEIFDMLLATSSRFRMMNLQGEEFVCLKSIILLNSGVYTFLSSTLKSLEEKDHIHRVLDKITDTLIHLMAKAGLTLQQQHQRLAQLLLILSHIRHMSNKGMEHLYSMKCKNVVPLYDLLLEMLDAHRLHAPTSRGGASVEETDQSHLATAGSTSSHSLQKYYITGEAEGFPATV
SMILES,outcome,AC50
CCCCOCCOP(=O)(OCCOCCCC)OCCOCCCC,inactive,
O=C(O)CF,inactive,
c1cc2c3c(cccc3c1)CC2,inactive,
CCOC(=O)c1ccccc1C(=O)OCC,inactive,
Nc1ccc2ccccc2c1,inactive,
CN(C)C(=O)Cl,inactive,
COC(N)=O,inactive,
CCOP(=S)(Oc1ccc([N+](=O)[O-])cc1)c1ccccc1 (configuration not stated),,12.7 µM (active)
CSC(C)(C)C=NO,inactive,
O=C(O)C(Cl)Cl,inactive,
[N-]=[N+]=[N-],inactive,
FC(F)(F)c1ccc(Cl)cc1,inactive,
O=P1(N(CCCl)CCCl)NCCCO1 (configuration not stated),inactive,
CC1(C)CN=C(NN=C(/C=C/c2ccc(C(F)(F)F)cc2)/C=C/c2ccc(C(F)(F)F)cc2)NC1,inactive,
Cc1cccc(N)c1,inactive,
CCCCOCC1CO1 (configuration not stated),inactive,
CC(Cc1ccc(OCC(=O)O)cc1)NCC(O)c1csc(C(F)(F)F)n1 (configuration not stated),inactive,
CCOS(=O)(=O)OCC,inactive,
O=[N+]([O-])c1ccccc1,inactive,
c1ccc2c(c1)sc1ccccc12,inactive,
ClC(Cl)c1ccccc1,inactive,
c1ccc2c(c1)Nc1ccccc1S2,inactive,
c1ccc(OP(Oc2ccccc2)Oc2ccccc2)cc1,inactive,
Cc1ccc(O)cc1C,inactive,
COCCOCCO,inactive,
Nc1cc2c3c(c1)C(c1ccccc1)=N[C@@H](NC(=O)c1cccnc1)C(=O)N3CC2,inactive,

# Biological target: Estrogen receptor (Homo sapiens) (UniProt P03372)
# Experiment: OT_ERa_GFPERaERE_0120: Odyssey Thera (OT) 2-hour HeLa Transcription Induction Assay for Estrogen Receptor (AID 2283382)
# Procedure, shortened: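 Measures ESR1 pathway reporter gain-of-signal in HeLa cells after a 2-hour treatment, detected as fluorescent protein induction by microscopy, DMSO as baseline.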
SMILES,outcome,AC50
CCCCOCCOP(=O)(OCCOCCCC)OCCOCCCC,inactive,
O=C(O)CF,inactive,
c1cc2c3c(cccc3c1)CC2,inactive,
CCOC(=O)c1ccccc1C(=O)OCC,inactive,
Nc1ccc2ccccc2c1,inactive,
CN(C)C(=O)Cl,inactive,
COC(N)=O,inactive,
CCOP(=S)(Oc1ccc([N+](=O)[O-])cc1)c1ccccc1 (configuration not stated),,18.4 µM (active)
CSC(C)(C)C=NO,inactive,
O=C(O)C(Cl)Cl,inactive,
[N-]=[N+]=[N-],inactive,
FC(F)(F)c1ccc(Cl)cc1,inactive,
O=P1(N(CCCl)CCCl)NCCCO1 (configuration not stated),inactive,
CC1(C)CN=C(NN=C(/C=C/c2ccc(C(F)(F)F)cc2)/C=C/c2ccc(C(F)(F)F)cc2)NC1,inactive,
Cc1cccc(N)c1,inactive,
CCCCOCC1CO1 (configuration not stated),inactive,
CC(Cc1ccc(OCC(=O)O)cc1)NCC(O)c1csc(C(F)(F)F)n1 (configuration not stated),inactive,
CCOS(=O)(=O)OCC,inactive,
O=[N+]([O-])c1ccccc1,inactive,
c1ccc2c(c1)sc1ccccc12,inactive,
ClC(Cl)c1ccccc1,inactive,
c1ccc2c(c1)Nc1ccccc1S2,inactive,
c1ccc(OP(Oc2ccccc2)Oc2ccccc2)cc1,inactive,
Cc1ccc(O)cc1C,inactive,
COCCOCCO,inactive,
Nc1cc2c3c(c1)C(c1ccccc1)=N[C@@H](NC(=O)c1cccnc1)C(=O)N3CC2,inactive,

# Biological target: Retinoic acid receptor RXR-alpha (Homo sapiens) (UniProt P19793)
# Experiment: OT_NURR1_NURR1RXRa_0480: Odyssey Thera (OT) 8-hour HEK293T Protein Complementation Assay for Nurr1/retinoid X receptor (RXR) (AID 2283385)
# Procedure, shortened: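 Compounds are applied to HEK293T cells carrying Nurr1 and RXRα linked to reporter fragments. After 8 h, fluorescence intensity reports heterodimer formation, with DMSO as baseline.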
# Sequence of Retinoic acid receptor RXR-alpha (Homo sapiens) (P19793 whole entry, looked up): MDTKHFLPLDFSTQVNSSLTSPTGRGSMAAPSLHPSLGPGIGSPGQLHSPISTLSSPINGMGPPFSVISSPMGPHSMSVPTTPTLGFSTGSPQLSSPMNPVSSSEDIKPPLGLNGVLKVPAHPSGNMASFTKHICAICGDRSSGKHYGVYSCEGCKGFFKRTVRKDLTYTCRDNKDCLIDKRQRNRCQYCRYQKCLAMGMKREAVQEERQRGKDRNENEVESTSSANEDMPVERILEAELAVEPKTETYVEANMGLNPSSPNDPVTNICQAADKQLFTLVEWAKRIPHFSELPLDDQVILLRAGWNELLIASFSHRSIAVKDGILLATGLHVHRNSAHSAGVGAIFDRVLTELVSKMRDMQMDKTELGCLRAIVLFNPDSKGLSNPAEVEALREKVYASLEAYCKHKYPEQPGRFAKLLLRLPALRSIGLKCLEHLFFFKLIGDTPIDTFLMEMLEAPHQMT
SMILES,outcome,AC50
CCCCOCCOP(=O)(OCCOCCCC)OCCOCCCC,inactive,
O=C(O)CF,inactive,
c1cc2c3c(cccc3c1)CC2,inactive,
CCOC(=O)c1ccccc1C(=O)OCC,inactive,
Nc1ccc2ccccc2c1,inactive,
CN(C)C(=O)Cl,inactive,
CCOP(=S)(Oc1ccc([N+](=O)[O-])cc1)c1ccccc1 (configuration not stated),inactive,
CSC(C)(C)C=NO,inactive,
O=C(O)C(Cl)Cl,inactive,
FC(F)(F)c1ccc(Cl)cc1,inactive,
O=P1(N(CCCl)CCCl)NCCCO1 (configuration not stated),inactive,
CCCCOCC1CO1 (configuration not stated),inactive,
CC(Cc1ccc(OCC(=O)O)cc1)NCC(O)c1csc(C(F)(F)F)n1 (configuration not stated),inactive,
O=[N+]([O-])c1ccccc1,inactive,
ClC(Cl)c1ccccc1,inactive,
c1ccc2c(c1)Nc1ccccc1S2,inactive,
c1ccc(OP(Oc2ccccc2)Oc2ccccc2)cc1,inactive,
Cc1ccc(O)cc1C,inactive,
COCCOCCO,inactive,
Nc1cc2c3c(c1)C(c1ccccc1)=N[C@@H](NC(=O)c1cccnc1)C(=O)N3CC2,,50 µM (active)
CC(C)(C)c1ccc(O)cc1,inactive,

# Biological target: Retinoic acid receptor RXR-alpha (Homo sapiens) (UniProt P19793)
# Experiment: OT_NURR1_NURR1RXRa_1440: Odyssey Thera (OT) 24-hour HEK293T Protein Complementation Assay for Nurr1/retinoid X receptor (RXR) (AID 2283386)
# Procedure, shortened: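 Measured as fluorescence from a reconstituted split reporter, this 24 h HEK293T complementation assay scores compound-induced gain of Nurr1/RXRα association relative to DMSO.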
row,SMILES,outcome
1,CCCCOCCOP(=O)(OCCOCCCC)OCCOCCCC,inactive
2,c1cc2c3c(cccc3c1)CC2,inactive
3,CCOC(=O)c1ccccc1C(=O)OCC,inactive
4,Nc1ccc2ccccc2c1,inactive
5,COC(N)=O,inactive
6,CCOP(=S)(Oc1ccc([N+](=O)[O-])cc1)c1ccccc1 (configuration not stated),inactive
7,O=C(O)C(Cl)Cl,inactive
8,FC(F)(F)c1ccc(Cl)cc1,inactive
9,O=P1(N(CCCl)CCCl)NCCCO1 (configuration not stated),inactive
10,CCCCOCC1CO1 (configuration not stated),inactive
11,CC(Cc1ccc(OCC(=O)O)cc1)NCC(O)c1csc(C(F)(F)F)n1 (configuration not stated),inactive
12,CCOS(=O)(=O)OCC,inactive
13,O=[N+]([O-])c1ccccc1,inactive
14,c1ccc2c(c1)Nc1ccccc1S2,inactive
15,c1ccc(OP(Oc2ccccc2)Oc2ccccc2)cc1,inactive
16,Cc1ccc(O)cc1C,inactive
17,COCCOCCO,inactive
18,Nc1cc2c3c(c1)C(c1ccccc1)=N[C@@H](NC(=O)c1cccnc1)C(=O)N3CC2,inactive
19,CC(C)(C)c1ccc(O)cc1,inactive

# Reference: PubChem BioAssay (EPA / NIEHS)
